# Measured values taken from PubChem BioAssay AID686971 (National Center for Advancing Translational Sciences (NCATS), 2013).
# Screen size: about 360,000 compounds; about 7,500 (2.1%) were called active. Entries that show only a call come without a potency. Inconclusive results (about 8%) are left out. The call rests on the fitted dose curve; in most records, active means well fitted cell-killing curve with a large enough effect; inconclusive means small, poorly fitted or top-dose-only effect, or effect the other way, or another doubt; inactive means no such curve, though single readings can be large or run the other way. Only a selection was taken, and actives are over-represented in it overall.
# Assay: qHTS for induction of synthetic lethality in tumor cells producing 2HG: qHTS for the HT-1080-IDH1KD cell line
# Settings: HT-1080 IDH1 knockdown viability, ATP luminescence, 48 h; series mostly up to 46.1 µM
# Procedure, shortened: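 Assay cells: HT-1080 with IDH1 knockdown, 750 per well, RPMI/5% FBS. Exposure: 48 h at 37 °C following 2 h pre-incubation. Read: CellTiter-Glo luminescence; fitted concentration-response, curve class assigned.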
# Potency means the concentration at half of the fitted maximal effect.
Structure (SMILES),Potency,"activity, negative = toxicity"
O=C(Nc1ccc2c(c1)CCC2)c1cccc(S(=O)(=O)N2CCN(c3ccc(F)cc3)CC2)c1,inactive,–
Cc1cc(C(=O)OCC(=O)NCc2ccco2)c(C)n1-c1ccccc1,3.66 µM (active),–
CCOC(=O)C1CCN(CCC(=O)Nc2cccc(C)c2)CC1,inactive,–
Cc1ccc(C(=O)Nc2ncccc2C)cc1S(=O)(=O)N1CCOCC1,inactive,–
N#Cc1cccc(NC(=O)COC(=O)c2ccccc2C(=O)c2ccc(Cl)c([N+](=O)[O-])c2)c1,5.17 µM (active),–
CCN(CC)CCOCCOc1ccc(Cl)c2ccccc12,inactive,–
O=C(NCc1ccco1)c1cccc(-c2ccc3nncn3c2)c1,inactive,–
COc1cccc(CN(C)C(=O)CC[C@H]2O[C@@H](n3cnc4c(NC(=O)c5ccccc5)ncnc43)[C@H](O)[C@@H]2O)c1,inactive,–
Nc1nonc1-n1nnc(C(=O)N/N=C\c2ccncc2)c1CN1CCCCC1,inactive,–
Cc1ccc(-c2nn(-c3ccccc3)cc2C(=O)NCCCN2CCCC2=O)cc1,inactive,–
Nc1ncnc2c1ncn2[C@@H]1O[C@H](C(=O)N2CCSC2)[C@@H](O)[C@H]1O,inactive,–
Cc1ccc(O)c(CNc2nc3ccccc3[nH]2)c1,inactive,–
CC1(C(=O)NS(=O)(=O)c2cccc(OC(F)F)c2)CCN1C(=O)C1CC1 (configuration not stated),inactive,–
CCOC(=O)C1=CCC2C(=O)N(Cc3ccccc3)C(=O)C12 (configuration not stated),inactive,–
CC1(C(=O)NCc2ccccc2)CSCC(=O)N1CCCN1CCOCC1 (configuration not stated),inactive,–
CC(=O)c1ccc(Oc2cc(C)nc(-n3nc(C)cc3C)n2)cc1,4.61 µM (active),–
Cc1cccc(C)c1NC(=O)C(c1cccc2ccccc12)n1c(=O)c(-c2ccco2)nc2ccccc21 (configuration not stated),inactive,–
Cn1c(=O)c([N+](=O)[O-])c(Oc2ccccc2)c2ccccc21,23.1 µM (active),–
O=C(O)C1CCCN1c1nc(Cl)ccc1[N+](=O)[O-] (configuration not stated),inactive,–
CCCCN1CC(COCc2ccccc2)OCCS1(=O)=O (configuration not stated),inactive,–
Cc1ccc(Cl)cc1NC(=S)N(CCN(C)C)Cc1cccs1,inactive,–
O=C(COc1cccc(Cl)c1)NCc1ccccc1,inactive,–
COc1ccc(N2c3ccccc3CN(Cc3ccccc3)[C@@H](C)[C@H]2Cc2ccc(-c3ccccc3)cc2)cc1,inactive,–
CCOc1ccc(OCc2ccc(C(=O)Nc3cccc(C)n3)o2)cc1,–,2.75% [at 9.24 µM] (inactive)
COc1cccc(OC)c1C(=O)N1CCN(Cc2ccccc2F)CC1,inactive,–

Structure (SMILES),Potency,"activity, negative = toxicity"
Cc1cc(C(=O)CCl)c(C)n1CC1COc2ccccc2O1 (configuration not stated),14.6 µM (active),–
COc1ccc(NC(=O)CCCOc2ccc(C(C)=O)cc2)cc1S(=O)(=O)N1CCCCC1,inactive,–
CCOc1ccc(C(CC(=O)O)NC(=O)Cc2ccccc2)cc1OC (configuration not stated),inactive,–
COc1ccc(-c2nnc(SC(=O)N3c4ccccc4Sc4ccccc43)o2)cc1,11.2 µM (active),–
O=C(NCc1ccccc1)C1c2ccccc2OCC(=O)N1CCCN1CCOCC1 (configuration not stated),inactive,–
O=C(NC(Cc1c[nH]c2ccccc12)C(=O)N/N=C/c1ccc(Br)cc1)c1cccs1 (configuration not stated),32.6 µM (active),–
COc1ccc(-n2nnnc2-c2nc3ccccc3s2)cc1,inactive,–
COc1ccc(/C=C(\NC(=O)c2ccc(OC)c(OC)c2)C(=O)NCCc2c[nH]c3ccccc23)cc1,inactive,–
CCOC(=O)C1CCCN(C(=O)c2cccc3ccccc23)CC1 (configuration not stated),inactive,–
CCCOc1ccc(F)cc1-c1cc(C(=O)NCc2ccc(F)cc2)[nH]n1,inactive,–
CNc1cc(-c2c(OC)cccc2OC)ncn1,inactive,–
Nc1nc2c(ncn2[C@@H]2O[C@H](CNCc3ccc(OCCCN4CCOCC4)cc3)[C@@H](O)[C@H]2O)c(=O)[nH]1,inactive,–
CC(C)(C)c1ccc(S(=O)(=O)NC(=O)C2(C)CCN2C(=O)CC2CC2)cc1 (configuration not stated),inactive,–
COc1ccc(-c2[nH][nH]c(=O)c2NC(=O)c2ccc([N+](=O)[O-])cc2)cc1,inactive,–
O=C1NC(Cc2ccccc2)c2nc3ccc(Br)cc3c(=O)n2-c2cc3ccccc3cc21 (configuration not stated),inactive,–
C[C@H]1CN(c2ccc(Br)cc2)C(=O)[C@@H]1CC(=O)Nc1ccc(Br)cc1,inactive,–
CC(=O)Nc1ccc(C=CC(=O)c2ccc([N+](=O)[O-])cc2)cc1,inactive,–
CCc1nc2ccc(C(=O)NCCNC(C)=O)cn2c1N(CC)Cc1cccc(Br)c1,inactive,–
CC1(C)CC(N2CCN(C(c3ccccc3)c3ccccc3)CC2)=CC(=[N+]2CCCCC2)C1,2.59 µM (active),–
COc1ccc(C2CC(c3cccc(OC)c3)=NN2c2ccc(S(N)(=O)=O)cc2)cc1 (configuration not stated),16.4 µM (active),–
C[C@H]1COc2cc(N3CCSCC3)ccc2S(=O)(=O)N1,inactive,–
COc1cccc(CN2CCC(C(=O)NC(c3ccc4c(c3)OCO4)c3ccccn3)CC2)c1 (configuration not stated),inactive,–
Cc1cccc(N(Cc2ccccc2)C(=O)c2ccccc2F)c1,inactive,–
CCOC(=O)[C@]12CCC=C1N(CCC1=CCCCC1)C(=O)[C@H](CC(=O)NCc1ccc(C)o1)C2,inactive,–
CCCCn1nnnc1C1(C)CCC(=O)N1Cc1ccc(OC)c(OC)c1 (configuration not stated),inactive,–

Structure (SMILES),Potency,"activity, negative = toxicity"
COc1ccc(S(=O)(=O)N2CCC(C(=O)NCCC(=O)Nc3ccccc3OC)CC2)cc1,inactive,–
NNC(=O)c1nnn(-c2nonc2N)c1CN1CCCC1,inactive,–
Cc1cc(S(=O)(=O)Nc2ccc(C(=O)NCC(c3ccco3)N3CCCC3)cc2)ccc1F (configuration not stated),inactive,–
COC(=O)Cc1ccc(OC2(C)CCN(Cc3ccc4c(c3)OCCO4)C2)cc1 (configuration not stated),inactive,–
CC(=O)C[C@@H]1OC[C@H](CO)N1S(=O)(=O)c1ccc(C)cc1,inactive,–
CCCNC(=O)c1cc(C2CCCN(C(=O)c3ccc4c(c3)CCO4)C2)on1 (configuration not stated),inactive,–
Nn1cnnc1N/N=C/c1cc([N+](=O)[O-])c(Cl)cc1Cl,inactive,–
CC[n+]1cc(C)ccc1/C=C/c1ccc(N(C)C)cc1,7.31 µM (active),–
COc1cccc(/C=N/Nc2ncc(C(F)(F)F)cc2Cl)c1O,9.2 µM (active),–
CC(C)(C(=O)NO)c1ccccc1,inactive,–
CC1(Oc2cccc(F)c2)CCN(Cc2ccccc2OC(F)F)C1 (configuration not stated),inactive,–
CC1(C(=O)NS(=O)(=O)c2ccccc2)CCN1C(=O)c1ccccc1 (configuration not stated),inactive,–
Cc1cc(NC(=O)CCC(=O)N(c2ccccc2)C(C(=O)NC2CCCC2)c2ccncc2)no1 (configuration not stated),inactive,–
COc1ccc(CC(=O)NC2CCSc3ccccc32)cc1OC (configuration not stated),inactive,–
O=C1NC[C@H](CCCCN2CCN(CCc3ccccc3)C(=O)C2=O)N(CC2CCCCC2)C1=O,inactive,–
CC1(C(=O)Nc2ccc3c(c2)OCCO3)CN(S(C)(=O)=O)CC(=O)N1Cc1cccc(F)c1 (configuration not stated),inactive,–
O=S1(=O)CC(N2CCN(c3ccccn3)CC2)CN1Cc1ccc(F)cc1 (configuration not stated),inactive,–
NS(=O)(=O)c1ccc(CNC(=O)c2cc(S(=O)(=O)N3CCOCC3)ccc2N2CCCC2)cc1,inactive,–
CCOC(=O)CSC1=C(C#N)C(c2sccc2C)CC(=O)N1 (configuration not stated),1.41 µM (active),–
Cc1[nH]c(=O)c(C(=O)/C=C/c2ccccc2)c2c1CCCC2,3.98 µM (active),–
CN(Cc1ccc(C(F)(F)F)cc1)C(=O)[C@H]1O[C@@H](n2cnc3c(N)ncnc32)[C@H](O)[C@@H]1O,inactive,–
CCc1ccccc1NC(=O)CSc1nnc([C@@H](NC(=O)OC(C)(C)C)C(C)CC)o1 (some centres not stated),inactive,–
CCc1ccccc1OCC(=O)Nc1ccc(C)c(S(=O)(=O)N2CCCCCC2)c1,inactive,–
Cc1cc(C(=O)N2CCCC2(C)C(=O)O)c(C)o1 (configuration not stated),inactive,–
COc1ccc(/C=N/Nc2ncnc3sc4c(c23)CCCC4)cc1O,20.6 µM (active),–

Structure (SMILES),Potency,"activity, negative = toxicity"
COc1ccc2c(c1OC)C(=O)OC2Nc1nc(-c2ccccc2)cs1 (configuration not stated),10.3 µM (active),–
Cn1cnc(S(=O)(=O)N2C[C@@H](O)COC[C@@H]3O[C@H](CC(=O)NC4CCC4)CC[C@H]32)c1,inactive,–
CCC(C)CN1C(=O)CN(S(C)(=O)=O)CC1(C)C(=O)Nc1ccc2c(c1)OCCO2 (configuration not stated),inactive,–
COC(=O)[C@@]1(Cc2ccc(F)cc2)[C@H]2c3cc(C(=O)N4CCCC4)n(C[C@H](O)CO)c3C[C@H]2CN1C(=O)c1ccccc1,inactive,–
O=C(CCCN1C(=O)C(c2ccccc2)Oc2cccnc21)Nc1ccccc1Br (configuration not stated),inactive,–
CC1CCCN(S(=O)(=O)c2ccc(C(=O)Nc3nnc(-c4ccncc4)o3)cc2)C1 (configuration not stated),inactive,–
CCCSc1nc(NCc2ccco2)c2c3c(sc2n1)COC(C)(CC)C3 (configuration not stated),inactive,–
COc1ccc(OC)c(NC(=O)C2(C)CCN2C(=O)Cc2ccccc2)c1 (configuration not stated),inactive,–
CCc1ccc(-n2c(SCc3cc(=O)n4cc(Br)ccc4n3)nc3[nH]ncc3c2=O)cc1,18.4 µM (active),–
CCOC(=O)C1CCN(C(=O)Nc2ccc(C)c(Cl)c2)CC1,inactive,–
CC(Oc1ccc(Br)cc1)C(=O)NC1CCCCCC1 (configuration not stated),inactive,–
COc1ccc(CCNC(=O)CN(c2ccccc2)S(=O)(=O)c2ccccc2)cc1,inactive,–
O=C(CSc1nnc(-c2ccccn2)n1-c1ccccc1)Nc1ccc2c(c1)OCO2,23.1 µM (active),–
CC(=O)Nc1ccc(CNc2nc(NCCN(C)C)nc3cc(-c4ccccc4)sc23)cc1,20.6 µM (active),–
CC(C)(O)C(=O)NN(C(=O)c1ccccc1)c1cccc(Br)c1,inactive,–
COc1cc(C=O)ccc1Oc1nnnn1-c1ccccc1,inactive,–
Cc1nc(-c2ccc(Cl)cc2)sc1C(=O)CBr,inactive,–
CCCCN1CC(N2CCN(Cc3cccc(C)c3)CC2)CS1(=O)=O (configuration not stated),inactive,–
COc1ccc(-c2cc(C)nc3nc(N)nn23)cc1,inactive,–
COc1ccc(-c2[nH]ncc2CN(C)Cc2c(C)n[nH]c2C)c(OC)c1,inactive,–
CC1=C(C(=O)N2CCOCC2)CC(CC(=O)NCc2cccs2)C(=O)N1CCCN1CCCC1=O (configuration not stated),inactive,–
CCOC(=O)c1c(C(C#N)C#N)cc(C)nc1C,inactive,–
